PINK1 modulator: modulators of PINK1 expression | PINK1 immunofluorescence, high-content cytometry, 24 h | Potency, µM (top dose mostly 76.6 µM), without a hit: top-dose activation (PINK1 increase), most hits filed as activators | hit rate 0.2% among 410,000 | AID 624263; active means well fitted activation curve with a large enough effect; inconclusive means small, poorly fitted or top-dose-only effect; cell line not stated here; further: % of control where 0% means no effect; nearly all actives have a fitted effect of over 65% in size
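PINK1 protein, normally rapidly degraded, was detected by immunofluorescence after 24 hour compound treatment of a stable cell line. Titration data (5 concentrations) came from laser-scanning cytometry, with CCCP-treated wells as controls.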
SW480 rerep: induces DNA re-replication in SW480 colon adenocarcinoma cells; SW480 DNA re-replication, Hoechst DNA content imaging, 48 h; Potency, µM (top dose mostly 46.1 µM), for inactives: top-dose re-replication activation, usual class: activators; hit rate 1.8% among 340,000; further: % of control where 0% means no effect; nearly all actives have a fitted effect of over 55% in size
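Image-based read-out: total Hoechst fluorescence of nuclei (405 nm excitation, 500-530 nm emission), with hits raising the fraction of high-intensity nuclei. SW480 colon cells incubated 48 hr with compounds at 37 C.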
MCF10A rerep: inducers of DNA re-replication in MCF 10A breast cells; hit rate 2.9% among 350,000; MCF 10A DNA re-replication, Hoechst nuclear intensity, 48 h; Potency, µM (titrated, usually from 46.1 µM), without a hit: at the top dose activity, positive = re-replication, actives largely listed as activators; AID 624296; further: % of control where 0% means no effect; nearly all actives have a fitted effect of over 50% in size
ALOX12 inh: ALOX12 (human) lipoxygenase inhibition; P18054; purified 12hLO, xylenol orange hydroperoxide absorbance; Potency, µM (highest dose often 108 µM), for inactives: top-dose activity change, negative = inhibition, hits mostly inhibitors; hit rate 1.1% among 580,000; AID 1671190; further: on the % scale 0 is the no-effect control and ±100 the full control effect
Target sequence (P18054 whole entry, looked up): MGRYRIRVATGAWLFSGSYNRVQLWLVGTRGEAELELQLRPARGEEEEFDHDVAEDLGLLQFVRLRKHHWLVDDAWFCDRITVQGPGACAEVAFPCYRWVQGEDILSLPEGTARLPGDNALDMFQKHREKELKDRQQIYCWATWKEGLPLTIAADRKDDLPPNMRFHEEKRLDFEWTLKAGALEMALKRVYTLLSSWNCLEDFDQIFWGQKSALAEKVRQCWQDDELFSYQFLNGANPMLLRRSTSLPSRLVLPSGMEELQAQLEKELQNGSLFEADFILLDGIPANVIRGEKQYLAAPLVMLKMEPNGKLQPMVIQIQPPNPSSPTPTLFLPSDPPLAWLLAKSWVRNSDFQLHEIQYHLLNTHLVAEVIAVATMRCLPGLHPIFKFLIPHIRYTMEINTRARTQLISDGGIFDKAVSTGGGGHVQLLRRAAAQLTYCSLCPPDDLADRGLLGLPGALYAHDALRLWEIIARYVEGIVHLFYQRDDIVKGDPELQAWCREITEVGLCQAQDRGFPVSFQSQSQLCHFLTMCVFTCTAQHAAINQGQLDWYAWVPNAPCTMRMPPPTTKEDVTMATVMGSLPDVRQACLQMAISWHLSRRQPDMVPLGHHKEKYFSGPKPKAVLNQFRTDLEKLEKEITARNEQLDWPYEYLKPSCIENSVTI
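Purified human 12hLO at 150 nM in 25 mM Hepes, 0.01% Triton X-100, pH 7.0, preincubated 15 min at room temperature with compound. Reaction started with 40 uM arachidonic acid, 30 min at room temperature. Hydroperoxide measured by Fe-xylenol orange, 573/405 nm absorbance ratio.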
KB-3-1 cytotox: kills parental KB-3-1 adenocarcinoma cells | Potency, µM (highest dose often 46.1 µM), most hits filed as cytotoxic | hit rate 1.4% among 400,000 | KB-3-1 viability, CellTiter-Glo ATP luminescence, 72 h; further: on the % scale 0 is the no-effect control and ±100 the full control effect; nearly all actives have a fitted effect of over 60% in size
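Using CellTiter-Glo luminescence, growth of non-resistant KB-3-1 adenocarcinoma cells is assessed 72 h after pin-tool compound addition at 37 °C. Normalized responses across the concentration series yield fitted curves.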
KB-V1 cytotox: kills drug-selected multidrug resistant KB-V1 cells. KB-V1 MDR cells viability, CellTiter-Glo, 72 h. Potency, µM (highest dose often 46.1 µM), usual class: cytotoxic. hit rate 3.4% among 400,000; further: on the % scale 0 is the no-effect control and ±100 the full control effect; nearly all actives have a fitted effect of over 60% in size
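KB-V1 MDR subline cells in DMEM (phenol-red free, 10% FBS) exposed to compounds in qHTS concentration series for 72 h at 37 degrees C. Viability read by CellTiter-Glo luminescence; concentration-effect curves fitted after normalization and correction.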
Active calls of the source: *; i = inactive; u = inconclusive; x = not tested or not shown; [ ] = another dose, or the depositor's remark. Shown are actives, neighbours in structure and some others; about 5.8% of the full set was active somewhere. Unless noted, the call rests on the fitted dose curve; in most records, active means well fitted curve in the direction sought with a large enough effect; inconclusive means small, poorly fitted or top-dose-only effect, or another doubt; inactive means no such curve, though single readings can be large; an effect the other way counts as inactive or inconclusive. Potency means the concentration at half of the fitted maximal effect.

SMILES | PINK1 modulator | SW480 rerep | MCF10A rerep | ALOX12 inh | KB-3-1 cytotox | KB-V1 cytotox
CCCn1c(=N)c(C(=O)NC2CCCC2)cc2c(=O)n3cc(C)ccc3nc21 | -1% | x | x | -13% | i | u
COC1=C(NCc2ccc3c(c2)OCO3)C(=O)C(OC)=C(NCc2ccc3c(c2)OCO3)C1=O | 8% | -1% | -7% | 8.9µM* | i | i
O=C(Nc1ccc(Cl)cc1)C1CCN(C(=O)c2ncn3c2COC(c2ccccc2)C3)CC1 (stereo unspecified) | x | x | x | 30% | x | x
CCOc1cc(C(=O)N/N=C/C2CC=CCC2)cc(OCC)c1OCC (stereo unspecified) | u | 23µM* | u | 5% | i | i
COc1ccc(OC)c(NC(=O)C2(C)CCN2Cc2cccc(OC)c2F)c1 (stereo unspecified) | 0% | x | x | -5% | i | i
COc1cc(C)cc2oc(=O)c(CC(=O)NCCc3ccccc3)c(C)c12 | x | x | x | 42% | x | x
CC(C)Cn1c(-c2ccc(F)cc2)n[nH]c1=S | -2% | 0% | 9% | u | i | i
Cc1ccc(NC2(c3nnnn3-c3ccccc3C)CCCC2)cc1 | x | x | x | -29% | x | x
CCN(CC)c1ccc(/C=N/NC(=O)c2ccoc2C)c(O)c1 | 4% | 13µM* | u | 4% | 12µM* | u
CSc1ccc(/C=N\Nc2nncn2N)cc1 | 0% | 7% | u | u | i | i
COc1ccc(N=C2NC(=O)/C(=C\c3ccco3)S2)cc1 | u | 8% | u | -9% | i | i
NC(=O)C1=C(Nc2ccc(F)cc2F)c2ccccc2S1(=O)=O | x | x | x | 10% | x | x
CC(C)N1CCN(Cc2ccc(OC3CCCC3)cc2)CC1CCO (stereo unspecified) | 3% | 3% | 4.6µM* | 0% | i | i
CCn1cc(C(=O)NC2CCCCC2C)c(=O)c2ccc(C)nc21 (stereo unspecified) | 1% | -2%[9.22 µM] | 3% | 16µM* | i | i
CCn1c(N)c(C(=O)NCCCOC)sc1=S | -1% | 2% | 4% | 40µM* | i | i
CCOC(=O)C1CCN(c2nc(C)nc3c2oc2ccccc23)CC1 | 0% | 0% | 2% | u | i | i
O=S(=O)(c1ccc(F)cc1)c1snnc1-c1ccccc1 | -2% | 52% | 7.3µM* | 9% | 13µM* | i
Cc1nc2ccccn2c1C(=O)N/N=C/c1cc(C)n(-c2ccc(Br)cc2)c1C | -9%[38.3 µM] | 15% | u | -6% | 21µM* | u
CCS(=O)(=O)Nc1ccc(C2=NN(C(C)=O)C(c3ccco3)C2)cc1 (stereo unspecified) | x | x | x | -18% | x | x
Cc1ccc(NC(C)C(=O)Nc2sccc2C#N)cc1C (stereo unspecified) | x | x | x | 7% | x | x
Cc1nc2c(c(=O)c3ccccc3n2C)c(=O)n1C1CCCCCC1 | 3% | -8% | -3% | -1% | i | i
CCOC(=O)c1c(C)oc2c1c(C(c1cccnc1)N1CCCCC1)c(O)c1ccccc12 (stereo unspecified) | 2% | -5% | u | 4% | i | i
O=C(c1ccco1)N1CCN(C(=O)c2cc3sccc3n2Cc2ccccc2)CC1 | -2%[38.3 µM] | -2% | -6% | 0% | u | 2.1µM*
COc1ccc2cnn(CC(=O)Nc3ccccc3)c(=O)c2c1OC | x | x | x | 14% | x | x
O=C(NCCCN1CCOCC1)c1csc(Nc2ccccc2Cl)n1 | x | x | x | 9% | x | x
SMILES | PINK1 modulator | SW480 rerep | MCF10A rerep | ALOX12 inh | KB-3-1 cytotox | KB-V1 cytotox
COc1cc(-c2ccc(C)cc2)nc2ccc(C(=O)N3CCC(C(N)=O)CC3)cc12 | x | x | x | -11% | x | x
Cc1cc(C)cc(OCC(=O)N(C)CC(=O)Nc2ccc(Cl)c(C(F)(F)F)c2)c1 | 9% | 3% | 6.5µM* | 284% | u | i
S=C(NCCc1ccc(Cl)cc1Cl)NC1CCCCC1 | x | x | x | 18µM* | x | x
CCc1ccccc1NC(=O)c1sc(-n2nc(C)c(Cl)c2C)nc1C | x | x | x | 35% | x | x
COc1cc(C(=O)NCCNc2nc3c(C)cccc3cc2C#N)cc(OC)c1OC | 7% | x | x | -22% | i | u
COc1ccc(C2Oc3ccccc3C3=C2C(c2cccs2)n2ncnc2N3)cc1 (stereo unspecified) | 6% | u | u | u | 5.8µM* | 5.8µM*
COc1ccc(-c2cc(N3CCN(C(=O)c4ccc(OC)cc4OC)CC3)n[nH]2)cc1 | x | x | x | 17% | x | x
COc1cccc(-n2nnnc2S(C)(=O)=O)c1 | -1% | u | 4.6µM* | x | u | u
Cc1ccccc1N(CC(=O)N/N=C/c1ccc(Cl)cc1)C(=O)c1ccccc1 | -3% | u | 26µM* | -1% | u | 21µM*
O=[N+]([O-])c1ccc2[nH]c(=S)[nH]c2c1 | -1% | 6% | -2% | u | i | i
Cc1ccc(S(=O)(=O)Nc2ccccc2-c2ccccc2NS(=O)(=O)c2ccc(C)cc2)cc1 | u | -3% | u | 0% | u | u
O=C(CS(=O)(=O)c1ccccc1)c1ccc(Br)cc1 | x | x | x | -14% | x | x
COc1ccccc1N1CCN(Cc2ccc(O)c3ncccc23)CC1 | -1%[38.3 µM] | u | u | u | 5.2µM* | u
Cc1ccc(N2CCN(CCc3nc4cc(NC(=O)c5ccco5)ccc4n3C)CC2)cc1 | u | -4% | 12% | 0% | i | 4.1µM*
CC(=O)c1ccc(OCCCC(=O)Nc2cccc(S(=O)(=O)N(C)C)c2)cc1 | 1% | -1% | 2% | -11% | u | 13µM*
